Test results taken from the supplement of paper PMC6897291.

Key:
U-2932 [1] = experiment: growth inhibition by drug alone (1 - RLU/untreated control) (fraction); higher = stronger inhibition; settings: 177Lu-lilotomab satetraxetan 0 ug/ml
Outline: (§1)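 Plates pre-printed with the Selleck Cambridge Cancer Compound library at 10/100 nM (RIVA) or 10/1,000 nM (U-2932) received 3,000 cells/well. These cells had been washed after 18 h untreated or with a radiolabelled anti-CD37 antibody conjugate (~600 MBq/mg; 0.5 µg/ml RIVA, 1 µg/ml U-2932). Growth inhibition was obtained from RealTime-Glo luminescence in relation to untreated no-drug wells. Each daily read from day 3, taken after 1 h at 37°C, was converted as 1 − RLU/mean of 48 such wells per plate.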

RIVA [2] = experiment: as above; settings: 177Lu-lilotomab satetraxetan 0 ug/ml
Outline: as §1

U-2932 [3] = experiment: growth inhibition by drug plus 177Lu-lilotomab satetraxetan (1 - RLU/untreated control) (fraction); higher = stronger inhibition; settings: 177Lu-lilotomab satetraxetan 1 ug/ml
Outline: as §1

RIVA [4] = experiment: as above; settings: 177Lu-lilotomab satetraxetan 0.5 ug/ml
Outline: as §1

Cc1ccc([C@@H]2O[C@H](CO)[C@@H](O)[C@H](O)[C@H]2O)cc1Cc1ccc(-c2ccc(F)cc2)s1 [Canagliflozin]
growth inhibition by drug alone (U-2932 [1]; 10 nM, time (day): 3): -0.0178 | growth inhibition by drug alone (U-2932 [1]; 10 nM, time (day): 4): -0.0268 | growth inhibition by drug alone (U-2932 [1]; 10 nM, time (day): 5): -0.0429 | growth inhibition by drug alone (U-2932 [1]; 10 nM, time (day): 6): 0.0177 | growth inhibition by drug alone (U-2932 [1]; 1000 nM, time (day): 3): -0.0399 | growth inhibition by drug alone (U-2932 [1]; 1000 nM, time (day): 4): 0.00599 | growth inhibition by drug alone (U-2932 [1]; 1000 nM, time (day): 5): -0.0361 | growth inhibition by drug alone (U-2932 [1]; 1000 nM, time (day): 6): -0.0715 | growth inhibition by drug alone (RIVA [2]; 10 nM, time (day): 3): -0.0859 | growth inhibition by drug alone (RIVA [2]; 10 nM, time (day): 4): -0.106 | growth inhibition by drug alone (RIVA [2]; 10 nM, time (day): 5): -0.126 | growth inhibition by drug alone (RIVA [2]; 10 nM, time (day): 6): -0.215 | growth inhibition by drug alone (RIVA [2]; 100 nM, time (day): 3): 0.00364 | growth inhibition by drug alone (RIVA [2]; 100 nM, time (day): 4): -0.0271 | growth inhibition by drug alone (RIVA [2]; 100 nM, time (day): 5): -0.0583 | growth inhibition by drug alone (RIVA [2]; 100 nM, time (day): 6): -0.103 | growth inhibition by drug plus 177Lu-lilotomab satetraxetan (U-2932 [3]; 10 nM, time (day): 3): 0.00296 | growth inhibition by drug plus 177Lu-lilotomab satetraxetan (U-2932 [3]; 10 nM, time (day): 4): 0.0208 | growth inhibition by drug plus 177Lu-lilotomab satetraxetan (U-2932 [3]; 10 nM, time (day): 5): 0.0301 | growth inhibition by drug plus 177Lu-lilotomab satetraxetan (U-2932 [3]; 10 nM, time (day): 6): 0.162 | growth inhibition by drug plus 177Lu-lilotomab satetraxetan (U-2932 [3]; 1000 nM, time (day): 3): -0.0686 | growth inhibition by drug plus 177Lu-lilotomab satetraxetan (U-2932 [3]; 1000 nM, time (day): 4): 0.0117 | growth inhibition by drug plus 177Lu-lilotomab satetraxetan (U-2932 [3]; 1000 nM, time (day): 5): 0.0289 | growth inhibition by drug plus 177Lu-lilotomab satetraxetan (U-2932 [3]; 1000 nM, time (day): 6): 0.0944 | growth inhibition by drug plus 177Lu-lilotomab satetraxetan (RIVA [4]; 10 nM, time (day): 3): 0.342 | growth inhibition by drug plus 177Lu-lilotomab satetraxetan (RIVA [4]; 10 nM, time (day): 4): 0.476 | growth inhibition by drug plus 177Lu-lilotomab satetraxetan (RIVA [4]; 10 nM, time (day): 5): 0.499 | growth inhibition by drug plus 177Lu-lilotomab satetraxetan (RIVA [4]; 10 nM, time (day): 6): 0.519 | growth inhibition by drug plus 177Lu-lilotomab satetraxetan (RIVA [4]; 100 nM, time (day): 3): 0.383 | growth inhibition by drug plus 177Lu-lilotomab satetraxetan (RIVA [4]; 100 nM, time (day): 4): 0.437 | growth inhibition by drug plus 177Lu-lilotomab satetraxetan (RIVA [4]; 100 nM, time (day): 5): 0.439 | growth inhibition by drug plus 177Lu-lilotomab satetraxetan (RIVA [4]; 100 nM, time (day): 6): 0.418

CC(=O)O[C@@]12CO[C@@H]1C[C@H](O)[C@@]1(C)C(=O)[C@H](O)C3=C(C)[C@@H](OC(=O)[C@H](O)[C@@H](NC(=O)OC(C)(C)C)c4ccccc4)C[C@@](O)([C@@H](OC(=O)c4ccccc4)[C@H]21)C3(C)C [Docetaxel (Taxotere)]
growth inhibition by drug alone (U-2932 [1]; 10 nM, time (day): 3): 0.953 | growth inhibition by drug alone (U-2932 [1]; 10 nM, time (day): 4): 0.965 | growth inhibition by drug alone (U-2932 [1]; 10 nM, time (day): 5): 0.974 | growth inhibition by drug alone (U-2932 [1]; 10 nM, time (day): 6): 0.978 | growth inhibition by drug alone (U-2932 [1]; 1000 nM, time (day): 3): 0.964 | growth inhibition by drug alone (U-2932 [1]; 1000 nM, time (day): 4): 0.972 | growth inhibition by drug alone (U-2932 [1]; 1000 nM, time (day): 5): 0.977 | growth inhibition by drug alone (U-2932 [1]; 1000 nM, time (day): 6): 0.98 | growth inhibition by drug alone (RIVA [2]; 10 nM, time (day): 3): 0.953 | growth inhibition by drug alone (RIVA [2]; 10 nM, time (day): 4): 0.967 | growth inhibition by drug alone (RIVA [2]; 10 nM, time (day): 5): 0.973 | growth inhibition by drug alone (RIVA [2]; 10 nM, time (day): 6): 0.973 | growth inhibition by drug alone (RIVA [2]; 100 nM, time (day): 3): 0.949 | growth inhibition by drug alone (RIVA [2]; 100 nM, time (day): 4): 0.964 | growth inhibition by drug alone (RIVA [2]; 100 nM, time (day): 5): 0.969 | growth inhibition by drug alone (RIVA [2]; 100 nM, time (day): 6): 0.971 | growth inhibition by drug plus 177Lu-lilotomab satetraxetan (U-2932 [3]; 10 nM, time (day): 3): 0.96 | growth inhibition by drug plus 177Lu-lilotomab satetraxetan (U-2932 [3]; 10 nM, time (day): 4): 0.971 | growth inhibition by drug plus 177Lu-lilotomab satetraxetan (U-2932 [3]; 10 nM, time (day): 5): 0.977 | growth inhibition by drug plus 177Lu-lilotomab satetraxetan (U-2932 [3]; 10 nM, time (day): 6): 0.983 | growth inhibition by drug plus 177Lu-lilotomab satetraxetan (U-2932 [3]; 1000 nM, time (day): 3): 0.966 | growth inhibition by drug plus 177Lu-lilotomab satetraxetan (U-2932 [3]; 1000 nM, time (day): 4): 0.977 | growth inhibition by drug plus 177Lu-lilotomab satetraxetan (U-2932 [3]; 1000 nM, time (day): 5): 0.982 | growth inhibition by drug plus 177Lu-lilotomab satetraxetan (U-2932 [3]; 1000 nM, time (day): 6): 0.985 | growth inhibition by drug plus 177Lu-lilotomab satetraxetan (RIVA [4]; 10 nM, time (day): 3): 0.968 | growth inhibition by drug plus 177Lu-lilotomab satetraxetan (RIVA [4]; 10 nM, time (day): 4): 0.982 | growth inhibition by drug plus 177Lu-lilotomab satetraxetan (RIVA [4]; 10 nM, time (day): 5): 0.985 | growth inhibition by drug plus 177Lu-lilotomab satetraxetan (RIVA [4]; 10 nM, time (day): 6): 0.988 | growth inhibition by drug plus 177Lu-lilotomab satetraxetan (RIVA [4]; 100 nM, time (day): 3): 0.967 | growth inhibition by drug plus 177Lu-lilotomab satetraxetan (RIVA [4]; 100 nM, time (day): 4): 0.979 | growth inhibition by drug plus 177Lu-lilotomab satetraxetan (RIVA [4]; 100 nM, time (day): 5): 0.985 | growth inhibition by drug plus 177Lu-lilotomab satetraxetan (RIVA [4]; 100 nM, time (day): 6): 0.987

Cc1ccc([N+](=O)[O-])cc1S(=O)(=O)N(C)/N=C/c1cnc2ccc(Br)cn12
growth inhibition by drug alone (U-2932 [1]; 10 nM, time (day): 3): 0.343 | growth inhibition by drug alone (U-2932 [1]; 10 nM, time (day): 4): 0.311 | growth inhibition by drug alone (U-2932 [1]; 10 nM, time (day): 5): 0.248 | growth inhibition by drug alone (U-2932 [1]; 10 nM, time (day): 6): 0.226 | growth inhibition by drug alone (U-2932 [1]; 1000 nM, time (day): 3): 0.963 | growth inhibition by drug alone (U-2932 [1]; 1000 nM, time (day): 4): 0.969 | growth inhibition by drug alone (U-2932 [1]; 1000 nM, time (day): 5): 0.976 | growth inhibition by drug alone (U-2932 [1]; 1000 nM, time (day): 6): 0.979 | growth inhibition by drug alone (RIVA [2]; 10 nM, time (day): 3): 0.193 | growth inhibition by drug alone (RIVA [2]; 10 nM, time (day): 4): 0.193 | growth inhibition by drug alone (RIVA [2]; 10 nM, time (day): 5): 0.103 | growth inhibition by drug alone (RIVA [2]; 10 nM, time (day): 6): -0.15 | growth inhibition by drug alone (RIVA [2]; 100 nM, time (day): 3): 0.507 | growth inhibition by drug alone (RIVA [2]; 100 nM, time (day): 4): 0.599 | growth inhibition by drug alone (RIVA [2]; 100 nM, time (day): 5): 0.585 | growth inhibition by drug alone (RIVA [2]; 100 nM, time (day): 6): 0.539 | growth inhibition by drug plus 177Lu-lilotomab satetraxetan (U-2932 [3]; 10 nM, time (day): 3): 0.346 | growth inhibition by drug plus 177Lu-lilotomab satetraxetan (U-2932 [3]; 10 nM, time (day): 4): 0.371 | growth inhibition by drug plus 177Lu-lilotomab satetraxetan (U-2932 [3]; 10 nM, time (day): 5): 0.418 | growth inhibition by drug plus 177Lu-lilotomab satetraxetan (U-2932 [3]; 10 nM, time (day): 6): 0.47 | growth inhibition by drug plus 177Lu-lilotomab satetraxetan (U-2932 [3]; 1000 nM, time (day): 3): 0.969 | growth inhibition by drug plus 177Lu-lilotomab satetraxetan (U-2932 [3]; 1000 nM, time (day): 4): 0.975 | growth inhibition by drug plus 177Lu-lilotomab satetraxetan (U-2932 [3]; 1000 nM, time (day): 5): 0.981 | growth inhibition by drug plus 177Lu-lilotomab satetraxetan (U-2932 [3]; 1000 nM, time (day): 6): 0.985 | growth inhibition by drug plus 177Lu-lilotomab satetraxetan (RIVA [4]; 10 nM, time (day): 3): 0.675 | growth inhibition by drug plus 177Lu-lilotomab satetraxetan (RIVA [4]; 10 nM, time (day): 4): 0.726 | growth inhibition by drug plus 177Lu-lilotomab satetraxetan (RIVA [4]; 10 nM, time (day): 5): 0.736 | growth inhibition by drug plus 177Lu-lilotomab satetraxetan (RIVA [4]; 10 nM, time (day): 6): 0.726 | growth inhibition by drug plus 177Lu-lilotomab satetraxetan (RIVA [4]; 100 nM, time (day): 3): 0.775 | growth inhibition by drug plus 177Lu-lilotomab satetraxetan (RIVA [4]; 100 nM, time (day): 4): 0.854 | growth inhibition by drug plus 177Lu-lilotomab satetraxetan (RIVA [4]; 100 nM, time (day): 5): 0.868 | growth inhibition by drug plus 177Lu-lilotomab satetraxetan (RIVA [4]; 100 nM, time (day): 6): 0.889
